Results: PubChem BioAssay (NCI)
Compounds without any hit were thinned out: in the full panel of roughly 83,000, 20% have a hit.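 Growth was measured after 48 h exposure to one concentration of compound in 96-well plates. Values under 10 count as active.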 The source made the active and inactive calls.

system: MOLT-4 leukemia; assay: NCI-60 one-dose screen, 48 h (100 = growth as untreated, 0 = no growth, -100 = all killed); settings: 10 µM

Row | SMILES | growth
1 | COc1ccc(C(=O)NC(=S)N2CCN(c3ncnc4c3cnn4-c3ccccc3)CC2)cc1 | 58.2% (inactive)
2 | COc1cccc(COc2ccc(/C=C3\Oc4cc(O)ccc4C3=O)cc2)c1 | 52.1% (inactive)
3 | O=C(O)CCCCCCCCCCN1C(=O)/C(=C/c2cnc(-c3ccc(Cl)cc3)s2)SC1=S | 19.7% (inactive)
4 | CN1C(=O)/C(=C/c2nccs2)SC1=S | 98.8% (inactive)
5 | COC(=O)C(Cc1ccc(O)c(O)c1)NC(=O)C(CSC/C=C(\C)CCCC(C)CCCC(C)CCCC(C)C)NC(C)=O (centres undefined) | 7.78% (active)
6 | CCCCCCCCCCCCCCCCCCCC(=O)NCCc1c[nH]c2ccc(O)cc12 | 71.2% (inactive)
7 | CCCCCCCCCCCCCCCCCCCC(=O)NCCc1c[nH]c2ccc(OC(=O)NOCCOCCOCCOCCOCCOCCOCCOCCOCCOCCOCCOCCOCCOCCOCCOCCOCCOCCOCCOCCOCCOCCOC)cc12 | -11.7% (active)
8 | Cc1ccc(-c2cc(C(=O)N=Nc3c(O)[nH]c4ccc(Br)cc34)c3ccccc3n2)cc1 | 14.9% (inactive)
9 | C/C(=C\CC/C=C(\C)CC/C=C(\C)CC[C@@H](O)C(C)(C)O)CC/C=C(\C)CC[C@@H](O)C(C)(C)O | 0.465% (active)
10 | COc1ccc(CCN2C(=O)/C(=C/c3csc(C#N)n3)SC2=S)cc1 | -11.2% (active)
11 | O=C(NO)c1ccc(Cn2ccc3c(Nc4ccccc4)ncnc32)cc1 | 7.84% (active)
12 | CCCCCCCCCCCCCCCCCCCC(=O)NCCc1c[nH]c2ccc(OC(=O)CCCC(=O)OCCOOCCOOCCOOCCOOCCOOCCOOCCOOCCOOCCOOCCOOCCOOCCOC)cc12 | -4.66% (active)
13 | COC[C@@H](CC(C)C)N=C1NC(=O)/C(=C/c2ccc3ncsc3c2)N1 | 11.1% (inactive)
14 | O=C(NC(=S)N1CCN(c2ncnc3c2cnn3-c2ccccc2)CC1)c1ccc(Cl)cc1 | 81.6% (inactive)

system: SR leukemia; assay: as above; settings: 10 µM

Row | SMILES | growth
15 | COc1ccc(C(=O)NC(=S)N2CCN(c3ncnc4c3cnn4-c3ccccc3)CC2)cc1 | 12.3% (inactive)
16 | COc1cccc(COc2ccc(/C=C3\Oc4cc(O)ccc4C3=O)cc2)c1 | 21.4% (inactive)
17 | CN1C(=O)/C(=C/c2nccs2)SC1=S | 52.3% (inactive)
18 | Cc1ccc(-c2cc(C(=O)N=Nc3c(O)[nH]c4ccc(Br)cc34)c3ccccc3n2)cc1 | 10.4% (inactive)
19 | O=C(NO)c1ccc(Cn2ccc3c(Nc4ccccc4)ncnc32)cc1 | 11.9% (inactive)
20 | O=C(NC(=S)N1CCN(c2ncnc3c2cnn3-c2ccccc2)CC1)c1ccc(Cl)cc1 | 13.9% (inactive)

system: RPMI-8226 leukemia; assay: as above; settings: 10 µM

Row | SMILES | growth
21 | CN1CCN(c2ccc(Nc3nc(NCCCNC(=O)c4ccc(F)cc4)c4sccc4n3)cc2)CC1 | -22.5% (active)
22 | O=C(CS(=O)(=O)c1oc(-c2ccc(Cl)cc2)nc1S(=O)(=O)c1ccc(Cl)cc1)N1CCOCC1 | -9.59% (active)
23 | COc1cccc(COc2ccc(/C=C3\Oc4cc(O)ccc4C3=O)cc2)c1 | 32.1% (inactive)
24 | O=C(O)CCCCCCCCCCN1C(=O)/C(=C/c2cnc(-c3ccc(Cl)cc3)s2)SC1=S | 74.9% (inactive)
25 | COc1cccc(C(N)=Nc2ccc(OCCCCCCn3cncn3)cc2)c1 | 16% (inactive)
26 | CN(C)c1cccc2c(S(=O)(=O)Nc3cccc(-c4csc(NC(=O)CCCCCN5CCN(c6cc7c(cc6F)C(=O)N(C6CCC(=O)NC6=O)C7=O)CC5)n4)c3)cccc12 (centres undefined) | 50.7% (inactive)
27 | Cc1ccc(C(C)C)cc1NC(=O)c1ccccc1O | 3.01% (active)
28 | COc1ccc2[nH]c(O)c(N=NC(=O)c3cc(-c4ccc(C)cc4)nc4ccccc34)c2c1 | 76.4% (inactive)
29 | CNC(=O)c1cc(-c2ccc(NC(=O)Nc3ccc(C)cc3)cc2)nc2cccnc12 | 88.8% (inactive)
30 | CC(=O)NNc1ccc2nnc(-c3ccc(Br)cc3)n2n1 | 91.7% (inactive)
31 | O=c1oc2ccc(-c3ccc(F)cc3F)cc2c(=O)n1-c1ccc(F)c(Cl)c1 | -31% (active)
32 | CCN1CCN(c2ccc(NC(=O)Nc3ccc(-c4cc(C(=O)NC(C)C)c5ncccc5n4)cc3)cc2C(F)(F)F)CC1 | -43.3% (active)
33 | COC(=O)C(Cc1ccc(O)c(O)c1)NC(=O)C(CSC/C=C(\C)CCCC(C)CCCC(C)CCCC(C)C)NC(C)=O (centres undefined) | -5.06% (active)
34 | CCCCCCCCCCCCCCCCCCCC(=O)NCCc1c[nH]c2ccc(O)cc12 | 28.2% (inactive)
35 | CCCCCc1ccc(S(=O)(=O)N(C(C)=O)c2cc(-c3csc(N(C)C(C)=O)n3)ccc2N2CCN(C)CC2)cc1 | -24.8% (active)
36 | CCCCCCCCCCCCCCCCCCCC(=O)NCCc1c[nH]c2ccc(OC(=O)NOCCOCCOCCOCCOCCOCCOCCOCCOCCOCCOCCOCCOCCOCCOCCOCCOCCOCCOCCOCCOCCOCCOC)cc12 | -29.5% (active)
37 | CC1(C)CC[C@]2(C(=O)N3CCOCC3)CC[C@]3(C)C(=CC[C@@H]4[C@@]5(C)CC[C@H](NCO)C(C)(C)[C@@H]5CC[C@]43C)[C@H]2C1 | -38.5% (active)
38 | Cc1ccc(-c2cc(C(=O)N=Nc3c(O)[nH]c4ccc(Br)cc34)c3ccccc3n2)cc1 | 60.8% (inactive)
39 | CCC(C)S(=O)(=O)c1oc(-c2ccc(C)cc2)nc1S(=O)(=O)c1ccccc1 (centres undefined) | -44.5% (active)
40 | C/C(=C\CC/C=C(\C)CC/C=C(\C)CC[C@@H](O)C(C)(C)O)CC/C=C(\C)CC[C@@H](O)C(C)(C)O | -11.4% (active)
41 | CC(C)C(=O)Nc1ccc(C(=O)NC(=S)Nc2ccc(C(=O)O)cc2)cc1 | 128% (inactive)
42 | CN1CCN(c2ccc(Nc3nc(N4CCN(S(=O)(=O)c5ccc(F)cc5)CC4)c4sccc4n3)cc2)CC1 | -24.2% (active)
43 | O=C(Cn1cc(CSc2nnc3oc4ccccc4n23)nn1)Nc1ccc(Br)cc1 | 93.2% (inactive)
44 | COc1ccc(CCN2C(=O)/C(=C/c3csc(C#N)n3)SC2=S)cc1 | -0.42% (active)
45 | CC(=O)Nc1nc(-c2ccc(N3CCN(C)CC3)c(NS(=O)(=O)c3ccc(C(F)(F)F)cc3)c2)cs1 | -29.4% (active)
46 | O=C(NO)c1ccc(Cn2ccc3c(Nc4ccccc4)ncnc32)cc1 | 20.3% (inactive)
47 | CC(=O)Nc1nc(-c2ccc(N3CCN(C)CC3)c(NS(=O)(=O)c3cccc4c(N(C)C)cccc34)c2)cs1 | 6.29% (active)
48 | COC[C@@H](CC(C)C)N=C1NC(=O)/C(=C/c2ccc3ncsc3c2)N1 | 4.92% (active)
49 | O=C(NC(=S)N1CCN(c2ncnc3c2cnn3-c2ccccc2)CC1)c1ccc(Cl)cc1 | 69.1% (inactive)
